Bioassay records (PubChem)
Not all results are given here.
aSyn UTR act: Activators via SNCA 5'UTR binding, MLPCN; activity score, % (tested at 7.5 µM), hits read low; AID 1814; 7.1% of 300,000 active; alpha-synuclein 5'UTR reporter, activators screen; in the data active = activity score below about -60%
Hits are given with their value.

For CCOc1ccc(N/C=C/C(=O)c2ccccc2)c([N+](=O)[O-])c1 the results were aSyn UTR act inactive.
Screening CN(C)CCNc1oc(/C=C/c2ccccc2)nc1C#N returned aSyn UTR act -98.
Screening Nc1cc(Nc2ccc(Br)cc2)nc(N)n1 returned aSyn UTR act -149.
For NC(=O)c1cc2c3ccccc3ccn2c1-c1ccccc1 the results were aSyn UTR act inactive.
`COC(=O)c1ccc(NC(=O)c2ccc3c(c2)OCO3)cc1` gave aSyn UTR act -144.
For CC(=O)C1CCCN(C(=O)c2ccc3oc(CCc4ccccc4)nc3c2)C1 (stereo not drawn) the results were aSyn UTR act -94.0.
Screening O=C(NCCc1ccccc1)c1ccc(-n2cnnn2)cc1 returned aSyn UTR act -66.
COc1cc2c(cc1NC(=O)COC(=O)C1CC(=O)N(Cc3ccco3)C1)oc1ccccc12 (stereo not drawn) was read as aSyn UTR act -145.4.
For N=c1ccn2c(n1)OC1C(O)C(CO)OC12 (stereo not drawn) the results were aSyn UTR act inactive.
For Oc1[nH]c2ccccc2c1N=Nc1ccccc1F the results were aSyn UTR act -357.
`O=C(CCS(=O)(=O)c1ccccc1)N1CCN(c2ccc(F)cc2)CC1` gave aSyn UTR act -79.
Screening CCCC(=O)Nc1ccc(C(=O)/C=C/c2ccc(SC)cc2)cc1 returned aSyn UTR act -70.3.
`CSCCC(=O)Nc1ccc(C(C)=O)cc1` gave aSyn UTR act -143.
`Cn1c(-c2ccc(Cl)nc2)nc2ccccc21` gave aSyn UTR act -65.
Cc1cc(C)nc(Nc2ccc(N3CCCC3)cc2)n1 was read as aSyn UTR act -65.
`CC(C)(C)c1ccc(C(=O)Nc2ccc(C=C(C#N)C#N)cc2)cc1` gave aSyn UTR act -175.
For CN(C)CCCN(C(=O)c1ccc(S(=O)(=O)N2CCc3ccccc3C2)cc1)c1nc2ccc(F)cc2s1 the results were aSyn UTR act inactive.
Screening O=C1C(Cl)=C(Nc2ccc3cn[nH]c3c2)C(=O)c2ccccc21 returned aSyn UTR act inactive.
Screening CC1=C(C(=O)Nc2ccccn2)C(c2ccc(Cl)cc2)NC(=S)N1 (stereo not drawn) returned aSyn UTR act -121.7.
`O=Cc1ccc(O)c2ncccc12` gave aSyn UTR act inactive.
`O=C(COc1cc(Cl)c(Cl)cc1Cl)Nc1cccc(O)c1` gave aSyn UTR act -90.
For COC(=O)c1ccc(N=NN2CCOCC2)cc1 the results were aSyn UTR act -147.
`COc1cc(/C=N/NC(=O)c2ccccn2)ccc1OC(=O)c1ccc(Br)cc1` gave aSyn UTR act -84.
`CNc1ccccc(-c2ccc3cc4c(cc3n2)OCO4)c1=O` gave aSyn UTR act -215.
Screening Cc1ccc(CSc2nnc(SCC(=O)N/N=C/c3c(C)nn(-c4ccccc4)c3C)s2)cc1 returned aSyn UTR act -115.
`O=[N+]([O-])c1ccc(N=Nc2c(O)[nH]c3ccc(F)cc23)cc1` gave aSyn UTR act -82.
Screening N#CC1=C(N)Oc2cc(N)ccc2C1c1cccc(Br)c1 (stereo not drawn) returned aSyn UTR act inactive.
`CCOc1ccc2nc(SCC(=O)c3cccs3)sc2c1` gave aSyn UTR act -122.
For Cc1ccc2nsnc2c1NC(=O)CCl the results were aSyn UTR act -82.
`CCCCCC(=O)Nc1ccc2oc(-c3cccnc3)nc2c1` gave aSyn UTR act -75.
For CCn1c(C)nc2cc(C(=O)N/N=C/c3ccccc3)ccc21 the results were aSyn UTR act -83.
CC(C)Oc1cccc(C(=O)C2CCCN(C(=O)CCc3cnn(C)c3)C2)c1 (stereo not drawn) was read as aSyn UTR act -77.
Nc1ccccc1-c1nnc(-c2ccccc2N)n1N was read as aSyn UTR act -113.0.
`COc1cc(C(=O)Nc2nc3ccc(C)cc3s2)ccc1OCc1c(C)noc1C` gave aSyn UTR act -98.8.
O=C(CNS(=O)(=O)c1cccs1)Nc1ccc2c(c1)OCCO2 was read as aSyn UTR act -90.8.
Screening COc1cccc(-c2nc(-c3ccc(C(=O)O)cc3)no2)c1 returned aSyn UTR act -96.0.
`Cc1cc(=O)n2nc(-c3ccccc3)sc2n1` gave aSyn UTR act -99.
For CC1Oc2cc3oc4c(O)c(O)ccc4c(=O)c3c(O)c2C1(C)C (stereo not drawn) the results were aSyn UTR act -150.
For Cc1ccc(C(=O)NCCCc2ccccc2)c(C)c1 the results were aSyn UTR act -129.
`CCCCC12CN3CCN(CC(C3)/C1=N\NC(=O)c1ccccc1N)C2` gave aSyn UTR act -71.
Screening Cc1cc(NC(=O)OC2CCCCC2)ccc1[N+](=O)[O-] returned aSyn UTR act -190.
Screening COc1ccccc1Nc1nc(C2(C)CCC(=O)O2)cs1 (stereo not drawn) returned aSyn UTR act -106.
Screening c1ccc2c(c1)CC(N1CCCCC1)c1ccccc1S2 (stereo not drawn) returned aSyn UTR act inactive.
Screening O=C(c1cc(COc2cccc(C(F)(F)F)c2)on1)N1C[C@H]2CC[C@H]1C2 returned aSyn UTR act -117.
`Cc1cccc(-c2nsc(SCC(=O)Nc3ccc4c(c3)OCO4)n2)c1` gave aSyn UTR act -96.
`Cc1nnc(NC(=O)c2ccc3ccccc3n2)s1` gave aSyn UTR act -152.
For Cc1cc(OCc2cc(C(=O)N(C)CC3CCOCC3)no2)cc(C)c1Cl the results were aSyn UTR act -71.6.
`Cc1ccc(CNc2ccc3c(c2)OCO3)c(C)c1` gave aSyn UTR act -98.
CCC(=O)Nc1ccc2c(c1)ncn2-c1ccc(C)cc1 was read as aSyn UTR act -77.0.
CNC(=S)Nc1ccc(Nc2ccccc2)cc1 was read as aSyn UTR act -95.
CSc1ccc(C2N=C(c3ccccc3)NO2)cc1 (stereo not drawn) was read as aSyn UTR act -128.
For CCn1c(/C=C/c2ccccc2Cl)nc2ccccc2c1=O the results were aSyn UTR act -191.
Cn1c(/C(C#N)=C/c2ccc(O)cc2)nc2ccccc21 was read as aSyn UTR act -126.
Cc1cc(NC(=O)C(C)C)n(-c2nc3ccccc3s2)n1 was read as aSyn UTR act -78.
Screening COc1ccccc1NC(=O)c1cnc(Nc2ccccc2OC)c2ccccc12 returned aSyn UTR act inactive.
Screening COc1ccc(OCC(=O)Nc2ccccc2O)cc1 returned aSyn UTR act -160.1.
For Cc1oc(-c2ccc(Cl)cc2)cc1C(=O)O the results were aSyn UTR act -82.6.
Cc1cc(C)cc(NC(=O)CSc2nnc(-c3ccccc3Br)o2)c1 was read as aSyn UTR act -67.
